From PubChem
E coli growth-1 = E. coli growth inhibition, primary screen, OD600. AID 1053175, 2014. Escherichia coli growth, 23 h; stronger effect = lower value. OD600 absorbance (concentration not given with the values). 330,000 compounds, 0.21% hits;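 active = OD600 absorbance below the run mean of sample wells minus 3.6 SD, in any replicate, cut at about 0.56 in these data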
E coli growth-2 = E. coli V3065 growth inhibition, primary screen, counter-screen for AddAB inhibitor project, absorbance, OD600; 18 h; inhibition, % at 11.9 µM; 330,000 compounds, 0.27% hits; AID 449728, 2010;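 active = inhibition above the campaign's mean inhibition across all tested compounds plus 3 SD, cut at about 9.9% in these data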;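 note: uninfected addAB+ strain grown without phage in ampicillin broth; 0% = DMSO wells and 100% = ciprofloxacin 0.95 µg/ml wells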
Tat transport = E. coli Tat export inhibitors, primary screen, MC4100, TorA-mCherry reporter, fluorescence, single point. 340,000 compounds, 0.036% hits. inhibition, % at 10 µM;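 active = mean replicate inhibition at least 50% and at least half of replicates individually reaching 50%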;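 note: exported cargo escapes ClpAP degradation while cytoplasmic cargo is degraded and loses fluorescence; 0% = median of neutral control wells and 100% = median of NaSCN control wells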
phage Ecoli inh = growth loss of phage-infected E. coli, primary screen, RecBCD inhibitor project, absorbance, with phage, HTS. inhibition, % at 11.9 µM. 360,000 compounds, 0.26% hits; in the data active = inhibition above about 11%
AddAB inh = growth inhibition of E. coli expressing H. pylori AddAB, primary screen, AddAB inhibitor project, absorbance; AID 435030, 2010; 330,000 compounds, 0.29% hits; inhibition, % at 11.9 µM; in the data active = inhibition above about 12%;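 note: 0% = vehicle wells of infected cells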
AddAB conf = growth loss of phage-infected E. coli expressing H. pylori AddAB, confirmation, AddAB inhibitor project, absorbance, E. coli V3065, T4 phage, triplicate; shares compounds with AddAB inh; OD; T4 phage with gene 2 nonsense mutations; inhibition, % at 11.9 µM; 880 compounds, 64% hits;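 active = mean inhibition above a set limit taken from the earlier primary screen, cut at about 13% in these data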;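 note: higher means less bacterial growth since AddAB block lets phage replicate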
RecBCD counter = growth loss of RecBCD+ E. coli with mutant T4 phage, counter-screen for AddAB inhibitor project, absorbance, V66 E. coli; OD growth; shares compounds with AddAB inh; 880 compounds, 73% hits; inhibition, % at 11.9 µM;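 active = mean inhibition above the mean of solvent-only control wells plus 3 SD, cut at about 4% in these data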;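 note: optical density read after an 18 h incubation at 37 °C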
Bact viability = bacterial viability inhibition counter-screen, confirmation, counter-screen for AddAB inhibitor project, absorbance. absorbance (AddAB counterscreen). AID 488956, 2010. 880 compounds, 35% hits. shares compounds with AddAB inh. inhibition, % at 11.9 µM; in the data active = inhibition above about 25%
RecBCD conf = growth loss of phage-infected RecBCD+ E. coli, confirmation, RecBCD inhibitor project, absorbance, E. coli V66, T4 gene 2 phage | shares compounds with phage Ecoli inh | E. coli V66 + T4 2- phage, growth OD | inhibition, % at 11.9 µM | 890 compounds, 45% hits;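 active = mean inhibition over triplicates exceeding the hit threshold derived in the original primary screen, cut at about 11% in these data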
Ecoli viability = E. coli viability inhibition, counter-screen for RecBCD inhibitor project, absorbance, high throughput; shares compounds with phage Ecoli inh; absorbance (OD) growth; inhibition, % at 11.9 µM; 890 compounds, 29% hits; in the data active = inhibition above about 20%;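 note: E. coli strain V66 grown with compound alone and no phage infection; 0% = bacteria with DMSO vehicle only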
AddAB phage OD = growth loss of phage-infected AddAB-carrying E. coli, confirmation, counter-screen for RecBCD inhibitor project, absorbance, E. coli V3065, T4 phage. shares compounds with phage Ecoli inh. E. coli expressing H. pylori AddAB + T4 phage, OD growth; gene 2 mutant T4, recBCD-deleted host. inhibition, % at 11.9 µM. 890 compounds, 45% hits;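 active = mean inhibition above the solvent-only control wells' mean plus 3 SD, cut at about 22% in these data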;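 note: higher means less bacterial growth from phage killing when AddAB is blocked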
* marks the source's active call; other numbers are inactive results; i = inactive; · = no result given; ! = not confirmed by another sample. Only some compounds are listed: those with a hit (about 0.5% of all), similar ones and a draw of the others.

SMILES	E coli growth-1	E coli growth-2	Tat transport	phage Ecoli inh	AddAB inh	RecBCD conf	Ecoli viability	AddAB phage OD	others
CCN1/C(=C/C(C)=C/c2sc3ccccc3[n+]2CC)Sc2ccccc21	0.21*	38*	i	14*!	33*	23*	25*	68*	AddAB conf=55*;RecBCD counter=20*;Bact viability=58*
CC[n+]1ccc(C=C2Sc3ccccc3N2CCCS(=O)(=O)[O-])c2ccccc21	0.71	·	·	·	·	·	·	·
COc1cccc(/C=N/Nc2ccc([N+](=O)[O-])cn2)c1O	·	22*	-1	18*	26*	12*	18	16	AddAB conf=21*;RecBCD counter=17*;Bact viability=18
O=[N+]([O-])c1ccc(/C=[N+](\[O-])CCO)o1	·	99*	14	97*	99*	105*	107*	105*	AddAB conf=98*;RecBCD counter=99*;Bact viability=99*
O=C1NCCOc2ccccc21	·	·	·	4	·	·	·	·
COc1ccc2[nH]c3c(=O)n(N=Cc4ccc(OC)c(CN5CCCC5)c4)c(C)nc3c2c1	0.71	·	·	·	·	·	·	·
CCn1nc(C(=O)O)c(=O)c2cc3c(cc21)OCO3	0.058*	98*	28	53*	96*	90*	99*	99*	AddAB conf=99*;RecBCD counter=98*;Bact viability=101*
CCOC(=O)c1cn(CC)c2ccc(Br)cc2c1=O	0.69	0	0	1	-1	·	·	·
CCn1cc(C(=O)Nc2ncccc2O)c(=O)c2cc(F)c(N3CCN(C(=O)c4ccco4)CC3)cc21	0.11*	64*	-5	15*	93*	3	3	86*	AddAB conf=102*;RecBCD counter=4.9*;Bact viability=77*
COc1ccccc1/C=C/C=NNC(=O)c1ccc2nc[nH]c2c1	0.66	·	·	·	·	·	·	·
CCCCOC(=O)c1ccc(NC(=S)N2CCN(c3ncc4c(=O)c(C(=O)O)cn(CC)c4n3)CC2)cc1	0.65	4	2	3	3	·	·	·
COc1ccc(Cl)cc1CN1CCOCC1	0.66	0	6	-3	3	·	·	·
Cc1cc(C(=O)c2cnc(N=CN(C)C)s2)cc(C)c1O	0.72	·	·	·	·	·	·	·
CCCn1c(SCC(=O)NC2CCCC2)nnc1-c1ccccn1	0.67	0	-3	38*	-1	-2	-1	3
Cc1c(NC(=O)COc2cccc(F)c2)c(=O)n(-c2ccccc2)n1C	0.7	-1	-3	3	0	·	·	·
CS(=O)(=O)c1ccc(C(=O)NC(Cc2ccccc2)c2ccccc2)cc1 (stereo not drawn)	0.69	2	9	1	3	·	·	·
CN(C)CCn1nnnc1SCC1=C(C(=O)O)N2C(=O)[C@@H](NC(=O)Cc3csc(N)n3)[C@H]2SC1	·	0	-3	99*	1	103*	105*	51*
CCn1cc(C(=O)O)c(=O)c2cc(F)c(NN=Cc3ccccc3[N+](=O)[O-])cc21	0.7	·	·	·	·	·	·	·
CCOC1OC(C(=O)NC2CC2)=CC(c2c[nH]c3ccccc23)C1CCCO (stereo not drawn)	0.66	·	·	·	·	·	·	·
CC1CCN(C(=O)c2ccc(S(=O)(=O)N3CCCCCC3)cc2)CC1	0.65	2	4	2	3	·	·	·
O=C(NNC(=O)c1ccco1)c1ccccc1	0.72	1	3	4	3	·	·	·
COC(=O)c1c(NC(=O)Cc2cccs2)sc2c1CCC(C)C2 (stereo not drawn)	0.7	-1	7	0	3	·	·	·
Cc1cc([N+](=O)[O-])c(-c2ccc(C=Nn3cnnc3)o2)cc1Cl	0.62	·	·	·	·	·	·	·
NS(=O)(=O)c1ccc(N=Nc2ccc(O)c3ncccc23)cc1	0.7	4	-2	1	6	·	·	·
O=C(N/N=C/c1ccc([N+](=O)[O-])o1)C1CC1	·	73*	7	35*	100*	12*	17	100*	AddAB conf=99*;RecBCD counter=23*;Bact viability=71*
SMILES	E coli growth-1	E coli growth-2	Tat transport	phage Ecoli inh	AddAB inh	RecBCD conf	Ecoli viability	AddAB phage OD	others
COC(=O)CC1c2cc(C(F)(F)F)ccc2S(=O)(=O)N1C(C)(C)C (stereo not drawn)	0.66	·	·	·	·	·	·	·
CC(=O)NC(c1cc(Cl)c2cccnc2c1O)C(C)C (stereo not drawn)	0.67	-1	0	8	4	·	·	·
CC(=O)N1CCc2c(sc(NC(=O)c3ccc([N+](=O)[O-])o3)c2C#N)C1	0.67	·	3	8	·	·	·	·
COc1ccc(S(=O)(=O)NN=C(C)c2ccc(C)o2)cc1	0.7	·	·	·	·	·	·	·
Cc1ccsc1C=Nn1c(-c2ccccn2)n[nH]c1=S	0.67	·	·	·	·	·	·	·
CCOC(=O)C(=NNc1cc(Cl)ccc1Cl)N1CCN(C)CC1	0.68	·	·	·	·	·	·	·
CCn1cc(C(=O)NCCCN(C)C)c(=O)c2cc(F)c(N3CCN(C)CC3)cc21	0.051*	99*	37	93*	100*	70*	99*	101*	AddAB conf=97*;RecBCD counter=90*;Bact viability=101*
Nc1ccc(S(=O)(=O)Nc2nccs2)cc1	0.65	15*	2	12*	29*	6	4	27*	AddAB conf=10;RecBCD counter=5.5*;Bact viability=16
CCCNC(=O)c1ccc2c(=O)c(O)c(-c3cccc(Br)c3)[nH]c2c1	0.66	13*	13	20*	15*	12*	13	16	AddAB conf=14*;RecBCD counter=13*;Bact viability=15
CCCCC(=O)NC(c1ccco1)c1cc(Cl)c2cccnc2c1O (stereo not drawn)	0.71	24*	2	21*	16*	10	12	15	AddAB conf=18*;RecBCD counter=18*;Bact viability=15
COc1cccc(-n2c(SCc3cc(=O)oc4cc(O)c(O)cc34)nc3ccccc3c2=O)c1	0.69	16*	6	18*	21*	5	7	9	AddAB conf=13*;RecBCD counter=15*;Bact viability=17
O=[N+]([O-])c1cc(C=NO)ccc1SCc1ccccc1	0.71	·	·	·	·	·	·	·
CC(=O)Nc1ccc(SCCN2CCC(O)CCC2=O)cc1 (stereo not drawn)	0.64	·	·	·	·	·	·	·
C=C1c2cccc(O)c2C(O)=C2C(=O)[C@]3(O)C(O)=C(C(N)=O)C(=O)[C@@H](N(C)C)[C@@H]3[C@@H](O)[C@H]12	0.059*	47*	140*	100*	57*	104*	105*	104*	AddAB conf=97*;RecBCD counter=99*;Bact viability=97*
O=C1C2CCCN2C(c2ccc(F)c(F)c2)N1c1cccc(Cl)c1 (stereo not drawn)	0.72	1	-7	0	2	·	·	·
COC(=O)c1c(NC(=O)c2ccc([N+](=O)[O-])o2)sc2c1CCN(C(C)C)C2	·	100*	26	31*	101*	100*	102*	102*	AddAB conf=98*;RecBCD counter=98*;Bact viability=99*
